Yeast superoxide: yeast age-related superoxide inhibition as caloric restriction mimetic | S. cerevisiae aged cells, superoxide DHE fluorescence; stronger effect = lower value | superoxide response (% of plate mean), % at 10 µM | 0.18% of 330,000 active | AID 2690;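 active = superoxide response under a set limit, about three screen SD below normal, cut at about 65% in these data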;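 also: yeast aged for seven days with compound at 30 °C before DHE staining; 100% = average MFI of all compound-treated wells on the plate with controls excluded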
M18AAP inhibitor: PfM18AAP enzyme inhibition | recombinant PfM18AAP, H-Glu-NHMec fluorogenic cleavage | inhibition, % at 7.35 µM | 1.2% of 290,000 active;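 active = inhibition above the campaign mean inhibition over all tested compounds plus 3 SD, cut at about 28% in these data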;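 also: 0% = plate median of test compound wells and 100% = 2 mM ZnCl2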
A3G deaminase: blocks human APOBEC3G single-stranded DNA deamination. Q9HC16. recombinant A3G, ssDNA deamination FAM/TAMRA fluorescence. AID 493012. inhibition, % at 20 µM. 0.28% of 330,000 active;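 active = inhibition of at least 40% at 20 µM, with no more than 30% in the related APOBEC3A deaminase screen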;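 also: plate controls were DMSO wells with A3G for no effect and wells lacking A3G enzyme for full effect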
Target sequence (Q9HC16 whole entry, looked up): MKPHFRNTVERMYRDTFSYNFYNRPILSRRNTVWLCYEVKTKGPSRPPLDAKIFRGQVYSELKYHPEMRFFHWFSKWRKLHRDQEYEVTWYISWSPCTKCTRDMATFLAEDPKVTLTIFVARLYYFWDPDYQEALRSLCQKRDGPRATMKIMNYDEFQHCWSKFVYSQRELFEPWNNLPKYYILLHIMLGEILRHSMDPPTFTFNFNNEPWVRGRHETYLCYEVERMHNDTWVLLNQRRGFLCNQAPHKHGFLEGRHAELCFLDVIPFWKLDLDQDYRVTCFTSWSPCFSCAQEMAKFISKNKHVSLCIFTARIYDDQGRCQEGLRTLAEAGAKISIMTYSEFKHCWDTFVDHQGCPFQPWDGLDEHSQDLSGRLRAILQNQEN
APOBEC3A inh: blocks human APOBEC3A ssDNA deamination. P31941. recombinant A3A, FAM/TAMRA ssDNA deamination fluorescence. inhibition, % at 20 µM. 0.41% of 330,000 active. AID 493011;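 active = at least 40% inhibition at 20 µM here, with at most 30% in a related deaminase screen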;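 also: plate controls were A3A with DMSO for no effect and wells lacking A3A enzyme for full effect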
ALR inh: human ALR oxidase inhibition via reduced H2O2; purified ALR, DTT oxidation, H2O2 HRP-luminol luminescence; 3.8% of 290,000 active; AID 485317; inhibition, % (concentration not given with the values); P55789;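 active = mean replicate inhibition above about 79%, with every replicate also reaching it, limit read from the data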
Target sequence (P55789 whole entry, looked up): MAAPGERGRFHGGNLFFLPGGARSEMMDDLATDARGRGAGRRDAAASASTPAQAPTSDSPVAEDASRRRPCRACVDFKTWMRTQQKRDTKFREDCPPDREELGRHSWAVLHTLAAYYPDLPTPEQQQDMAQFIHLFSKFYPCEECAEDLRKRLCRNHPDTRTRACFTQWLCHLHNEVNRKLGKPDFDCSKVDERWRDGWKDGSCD
NRP1-CendR mod: modulators of CendR peptide binding to human neuropilin-1 | 0.85% of 360,000 active | inhibition, % at 25 µM | O14786 | FAM-RPARPAR peptide binding to NRP-1, fluorescence polarization;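 active = inhibition or corrected inhibition above about 18%, plus a signal ratio from 0.5 to 1.5, limit read from the data, passing the limit was not always enough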
CR mimetic CP: confirmation of caloric restriction mimetics inhibiting yeast age-related superoxide; shares compounds with Yeast superoxide; S. cerevisiae aging, superoxide DHE fluorescence; stronger effect = lower value; superoxide response (% of plate), % at 10 µM; 1% of 850 active;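 active = superoxide signal below 65% of the plate average of sample wells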;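 also: cells aged with compound for 7 days at 30 degrees C before staining; 100% equals mean DHE fluorescence of all compound wells on the plate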
DHE fluor count: counter-screen for compounds affecting DHE oxidation and fluorescence in yeast | fluorescence response, % at 10 µM | S. cerevisiae BY4741, flow cytometry; stronger effect = lower value | shares compounds with Yeast superoxide | 850 tested, under 10 active;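 active = fluorescence response below 15%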;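 also: percent of the mean fluorescence averaged over all compound wells on the plate; lower means stronger quenching of DHE signal or ROS scavenging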
The depositor's hits bear a star; . = no result shown. Most compounds without a hit are left out; they make up all but 5.2% or so of the library.

SMILES	Yeast superoxide	M18AAP inhibitor	A3G deaminase	APOBEC3A inh	ALR inh	NRP1-CendR mod	CR mimetic CP	DHE fluor count
COc1ccc(-c2coc3cc(OC4OC(CO)C(O)C(O)C4O)ccc3c2=O)cc1 (stereo not given)	93	2	-7	-2	-6	1	.	.
CCN1CCN(c2ncnc3sc4c(c23)CCC(C)C4)CC1 (stereo not given)	51*	2	-5	-4	1	-5	99	91
COc1ccc(C)cc1NC(=O)CSc1ccc(-c2ccccn2)nn1	131	7	-6	-4	-5	1	122	93
COc1ccc(S(=O)(=O)N2CCCC2)cc1C(=O)O	90	-9	-3	-4	-4	0	88	98
CCOc1cc(/C=N/NC(=O)C(=O)N/N=C/c2ccc(O)c(OCC)c2)ccc1O	109	14	-2	-3	12	-7	.	.
Cc1cc(SCC(=O)NC2(C#N)CCCCC2)nc2c(C)cccc12	64*	.	-2	2	-3	7	99	103
Nc1ccc2c(=O)[nH][nH]c(=O)c2c1	.	.	.	.	.	-1	.	.
CCOC(=O)c1cnc(SCC(=O)Nc2cc(OC)ccc2OC)nc1N	118	4	1	5	-2	4	.	.
Cn1c(-c2ccc(C#N)cc2)c(C#Cc2ccccc2)c2ccccc21	.	.	.	.	.	-8	.	.
O=C(NCCC(=O)N1CCN(c2ccccc2O)CC1)c1ccc(Cl)cc1	102	.	-11	-2	27	-8	.	.
CCCCCCN1C=CC(=C/C=C(\C#N)C(=O)OCC)C=C1	100	4	-93	-37	5	132	.	.
Cc1ccc(NC(=O)c2cc(N3C(=O)CCC3=O)ccc2N2CCCCC2)cc1	88	0	-8	-1	-1	11	.	.
COc1ccc(CNC2CCCC2)c(OC)c1OC	107	4	2	2	-3	-2	.	.
O=C(NNc1nc(=O)c2cccnc2s1)c1ccccc1O	50*	5	-1	0	22	0	99	112
CCN(CC)CCN(C(=O)c1ccc(C(=O)c2ccccc2)cc1)c1nc2cc3c(cc2s1)OCO3	85	3	-5	-5	15	8	.	.
CC1(C)CC(N2CN(C3CCCCC3)CC2=O)CC(C)(C)N1	61*	-3	-7	-4	0	10	118	110
CCc1ccc(OCC(=O)Nc2cccc3c2CCCC3)cc1	123	-2	-6	-3	-8	-1	.	.
COc1ccc(NC(=O)c2sc3nc(N4CCOCC4)c4c(c3c2N)CCCC4)cc1	.	.	.	.	.	-12	.	.
Cc1ccc(CSc2ncnc3onc(C)c23)cc1	58*	4	-5	-1	-3	-4	112	111
CCC(CO)Oc1cc(NCc2ccc(O)cc2)c2ncn(C(C)C)c2c1 (stereo not given)	65*	.	-8	-2	99*	-2	83	91
CCN(CC(=O)NC(C)C)C(=O)c1ccc(Cl)cc1	91	-1	.	.	-13	1	.	.
CCOC(=O)c1cccc(S(=O)(=O)N2CCCC2)c1	93	-4	0	10	-2	4	107	91
Cc1ccc2c(c1)C=CC(C)(C)S2=O (stereo not given)	64*	13	-4	-4	.	7	97	112
O=C(CSc1nc(=O)n(CCN2CCOCC2)c2c1CCCC2)Nc1ccccc1Cl	.	.	.	.	.	6	.	.
CCOc1ccc(N=Nc2c(=O)[nH]n3c(C)cc(C)nc23)cc1	52*	4	-4	-5	40	-45	100	110
SMILES	Yeast superoxide	M18AAP inhibitor	A3G deaminase	APOBEC3A inh	ALR inh	NRP1-CendR mod	CR mimetic CP	DHE fluor count
CC(=O)NC12CC3CC(C1)CC(C(=O)Nc1c(C)n(C)n(-c4ccccc4)c1=O)(C3)C2	62*	5	0	0	-3	-10	97	108
Cc1ccc(S(=O)(=O)Nc2cc(=O)[nH]c(SCC(=O)Nc3cccc(C(F)(F)F)c3)n2)cc1	.	-3	-13	-4	.	0	.	.
CCn1c2ccc(CC(=O)O)cc2c2cc(CC(=O)O)ccc21	105	-4	-4	1	-28	-7	101	103
COc1ccc(C(=O)NCC2(c3ccc(OC)c(OC)c3)CCCC2)c(OC)c1	113	2	-1	-4	-3	14	.	.
COc1ccc(C(=O)OCc2cc3cccc(C)c3[nH]c2=O)cc1	99	-6	-6	-2	-1	18	.	.
Cc1ccc(-n2cc(-c3ccccc3)c3c(NN4CCOCC4)ncnc32)cc1	62*	0	-3	-1	18	2	88	101
CCCOc1ccc(OCCSc2nnc(N)s2)cc1	94	2	1	5	38	.	.	.
O=C(COc1ccc(Br)cc1)NNC(=S)NC(=O)c1ccccc1[N+](=O)[O-]	107	16	.	.	.	-12	.	.
Cc1ccc(-c2nnc(Nc3ccc4c(c3)OCO4)c3ccccc23)cc1S(=O)(=O)NC(C)C	103	-3	-5	-5	-1	28*	100	92
CCc1cccc(C)c1NC(=O)c1ccoc1C	64*	-6	-6	-4	6	-6	108	104
Cc1cccn2c(=O)c(C=NCc3ccco3)c(Nc3ccc(SC(F)F)cc3)nc12	90	7	-4	-1	-2	0	.	.
Cc1nc(C)c(C(=O)O)c(-c2ccsc2)c1C(=O)O	61*	-3	-3	3	-7	9	103	91
CC(=O)CSc1nc2ccc(Nc3nc(N4CCOCC4)nc(N4CCOCC4)n3)cc2s1	60*	3	-5	-5	99*	22	101	103
COc1ccc(CC(=O)OCC(=O)Nc2cc(Cl)ccc2C)cc1	63*	.	4	3	0	11	98	92
Cc1ccc(-c2nnc(Nc3ccc4c(c3)OCO4)c3ccccc23)cc1S(=O)(=O)NCCO	103	-3	-5	-3	12	-1	103	94
Nn1c(SCC(=O)Nc2ccc3c(c2)OCCO3)nnc1-c1ccccn1	54*	-2	-2	-3	-3	-8	104	93
CCc1ccc(NC(=O)CSc2nnc(-c3ccccn3)n2C)cc1	65*	0	1	5	-11	-11	89	91
Cc1ccc(C)c(N2CCN(C(=O)c3ccccc3Br)CC2)c1	108	2	1	-1	9	10	101	105
COc1cc2c(cc1OC)CN(C(=O)/C=C/c1cc(OC)c(OC)c(OC)c1)CC2	63*	1	1	-4	41	5	97	98
CC1(C)CSC(=S)N1S(=O)(=O)c1ccccc1	58*	5	-3	-1	-5	0	102	93
Cc1nc2ccc(S(=O)(=O)NC(C(=O)NCc3ccc4c(c3)OCO4)C(C)C)cc2s1 (stereo not given)	105	-2	1	1	-37	6	.	.
